The values that follow come from PubChem BioAssay (NCATS).

A number with no mark means an inactive call. Results filed as inconclusive are left out. The source made the active and inactive calls. Calls follow the shape of the dose curve; as a rule, active = well fitted curve in the direction sought with a large enough effect; inconclusive = small, poorly fitted or top-dose-only effect, or another doubt; inactive = no such curve, though single readings can be large; an effect the other way counts as inactive or inconclusive.

The nature of assay [1]: Quantitative High-Throughput drug screen in 47 multiple myeloma cell lines against the NCATS MIPE library collection: FR4_PLB cell viability assay (AID 1918924; also: nearly all actives have a fitted effect of over 35% in size; also: potency is read from the fitted curve at half-maximal effect;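 as to viability (% of DMSO control): 100% = DMSO-treated cells and 0% = wells with media only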). The method in brief:
(§1)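 Approved and investigational drugs from MIPE 4.0 were added by pin tool to 500 cells per well. After 48 hours at 37C, ATP-based CellTiter-Glo luminescence indicated remaining viability.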

Assay [2] in a line: Quantitative High-Throughput drug screen in 47 multiple myeloma cell lines against the NCATS MIPE library collection: Delta47_JCRB cell viability assay (AID 1918925; also: nearly all actives have a fitted effect of over 45% in size; also: potency is read from the fitted curve at half-maximal effect;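 as to viability (% of DMSO): 0% = media-only wells and 100% = DMSO-only wells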). The method in brief: as §1
The nature of assay [3]: Quantitative High-Throughput drug screen in 47 multiple myeloma cell lines against the NCATS MIPE library collection: EJM_DSMZ cell viability assay (AID 1918926; also: nearly all actives have a fitted effect of over 30% in size; also: potency is read from the fitted curve at half-maximal effect;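 as to viability, % of control: 100% = DMSO-only wells and 0% = media-only wells without cells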). Summed up:
as §1

Assay [4] in a line: Quantitative High-Throughput drug screen in 47 multiple myeloma cell lines against the NCATS MIPE library collection: AMO1_DSMZ cell viability assay (AID 1918927; also: nearly all actives have a fitted effect of over 30% in size; also: potency is read from the fitted curve at half-maximal effect). Summed up: as §1
Assay [5] is described as follows: Quantitative High-Throughput drug screen in 47 multiple myeloma cell lines against the NCATS MIPE library collection: ARP1_JJKsccF8 cell viability assay (AID 1918928; also: nearly all actives have a fitted effect of over 40% in size; also: potency is read from the fitted curve at half-maximal effect;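 as to viability: 100% = DMSO only wells and 0% = medium only wells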). Summed up: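 Each line was plated at 500 cells/well and treated 48 h with library drugs. Viability came from CellTiter-Glo luminescence relative to DMSO and cell-free medium controls.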
Assay [6] in a line: Quantitative High-Throughput drug screen in 47 multiple myeloma cell lines against the NCATS MIPE library collection: ARD_JJKsccE7 cell viability assay (AID 1918929; also: potency is read from the fitted curve at half-maximal effect;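 as to viability: 100% = DMSO-only wells and 0% = media-only wells without cells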). Summed up:
as §1

The target of assay [7] is Phospholipid hydroperoxide glutathione peroxidase GPX4 (Homo sapiens) (UniProt P36969). Description: Primary qHTS Assay for Inhibitors of Recombinant Selenoprotein Glutathione Peroxidase 4 (GPX4) (AID 1845192). Also: nearly all actives have a fitted effect of over 65% in size. As to activity change, negative = inhibition: series mostly up to about 50 µM; % is scaled to controls: 0 for no effect and ±100 for the full control effect. The method in brief:
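NADPH consumption followed by fluorescence at 340/450 nm, t=0 and after 15 min at room temperature. Reaction started with cumene hydroperoxide (0.5 mM final) after 30 min compound–GPX4 preincubation; final 200 nM GPX4, 100 nM GR, 1 mM GSH, 0.5 mM NADPH.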
(Quantitative high-throughput screening tests each substance at several concentrations.)

The target of assay [8] is Luciferin 4-monooxygenase (Photinus pyralis) (UniProt P08659). Description: Primary firefly luciferase (FLuc) qHTS assay for identification of artifact compounds. (AID 1845220). Also: nearly all actives have a fitted effect of over 60% in size.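 As to activity change, negative = inhibition: series mostly up to about 54 µM; plate controls were DMSO vehicle for no effect and no enzyme for full effect.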 The method in brief:
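Cell-free, 1536-well qHTS. Buffer pH 7.6 with 0.01% Tween-20 and 0.05% BSA; 10 uM D-luciferin, 10 uM ATP; 10 nM P. pyralis luciferase; luminescence after 5 min.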

A short description of assay [9]: Primary fluorescence-based thiol-reactive (MSTI) qHTS assay for identification of artifact compounds. (AID 1845221). Also: nearly all actives have a fitted effect of over 65% in size. Also: potency is read from the fitted curve at half-maximal effect. The method in brief: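 Probe: MSTI 4 uM, PBS pH 7.4, 2% DMSO. Incubation 1 h, RT, light-protected. Readout fluorescence 525/598 nm.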
In assay [10] the test system is Nanoluciferase (engineered Oplophorus gracilirostris luciferase). The assay is described as follows: Primary Nanoluciferase (NLuc) qHTS assay for identification of artifact compounds. (AID 1845222).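 Also: series mostly up to about 54 µM; 0% = DMSO and -100% = no enzyme.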 Summed up:
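Compounds are pinned into diluted (1:55) conditioned medium of NLuc-expressing S16 cells and held 15 min at room temperature protected from light. Nano-Glo substrate follows, and luminescence is read 5 min later.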

A short description of assay [11]: Primary redox qHTS assay for identification of artifact compounds. (AID 1845223).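 Also: 0% = DMSO and 100% = reference compound.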 Summed up: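 Redox-cycling detection via DTT (250 uM final) oxidation coupled to Amplex Red (25 uM)/HRP (250 mU/mL) in HBSS. 15 min preincubation plus 30 min after DTT, room temperature. Ex/Em 525/598 nm; 4-parameter Hill fit against DMSO and 10 uM DA3003.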

Phospholipid hydroperoxide glutathione peroxidase GPX4 (Homo sapiens), sequence (P36969 whole entry, looked up): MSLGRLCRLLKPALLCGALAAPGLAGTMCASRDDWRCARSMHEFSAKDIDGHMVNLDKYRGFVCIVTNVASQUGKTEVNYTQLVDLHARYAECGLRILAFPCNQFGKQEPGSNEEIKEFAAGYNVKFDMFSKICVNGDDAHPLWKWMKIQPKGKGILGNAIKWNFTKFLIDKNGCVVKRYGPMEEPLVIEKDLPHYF

With `C=C1C(=O)O[C@H]2[C@@H]1CCC(C)=CCC[C@@]1(C)O[C@@H]21`, the Potency in [1] is 4.69 µM (active); in assay [2], 2.35 µM (active); in assay [3] it was 5.26 µM (active); in [4], 3.32 µM (active); in assay [5] it was 4.69 µM (active); in assay [6], 2.96 µM (active).
For the compound `O=C(O)C[C@H](O)C[C@H](O)C=Cc1c(C2CC2)nc2ccccc2c1-c1ccc(F)cc1`, the Potency is 10.5 µM (active) in assay [1]; 8.33 µM (active) in [2]; 9.35 µM (active) in [4]; 13.2 µM (active) in [5]; 4.18 µM (active) in [6]. Further, in [3], the Potency entry is “inactive”.
As to `CC(C)N1[N]C(=C2C=c3cc(O)ccc3=N2)c2c(N)ncnc21`, the Potency in assay [1] is 0.296 µM (active); in [2] it was 0.264 µM (active); in assay [3] it was 3.72 µM (active); in assay [4], 0.662 µM (active); in assay [5], 0.0833 µM (active).
As to `O=C(Nc1cccc(Nc2ncc(Br)c(NCCc3cnc[nH]3)n2)c1)N1CCCC1`, the Potency result in assay [7] and in [4] was “inactive” throughout. Further, the Potency in [2] is 4.18 µM (active); in [3], 16.6 µM (active); in assay [5], 18.7 µM (active).
On to `CC(C)(O)[C@H]1CC[C@@](C)([C@H]2[C@@H](O)C[C@@]3(C)[C@@H]4C[C@H](O[C@@H]5O[C@H](CO)[C@@H](O)[C@H](O)[C@@H]5O)[C@H]5C(C)(C)[C@@H](O[C@@H]6OC[C@@H](O)[C@H](O)[C@@H]6O)CC[C@@]56C[C@@]46CC[C@]23C)O1`, for which the Potency entry in [1], in assay [2], in assay [3], in assay [4], in [5] and in [6] was “inactive” in each case.
Turning to `CC(C)c1cc(C(C)C)c(CC(=O)NS(=O)(=O)Oc2c(C(C)C)cccc2C(C)C)c(C(C)C)c1`, the Potency result in [8], in [9] and in assay [2] was “inactive” throughout. Further, the compound was called inactive in assay [10]. Besides, the Potency in assay [4] was 4.69 µM (active).
Take `COc1cccc2c1C(=O)c1c(O)c3c(c(O)c1C2=O)C[C@@](O)(C(=O)CO)C[C@H]3O[C@H]1C[C@H](N)[C@H](O)[C@H](C)O1`: the Potency was 0.264 µM (active) in assay [1]; 0.148 µM (active) in [2]; 0.209 µM (active) in assay [3]; 1.05 µM (active) in [4]; 0.332 µM (active) in assay [5]; 2.96 µM (active) in assay [6].
With `CC(=O)[C@]1(O)Cc2c(O)c3c(c(O)c2[C@@H](O[C@H]2C[C@H](N)[C@@H](O)[C@H](C)O2)C1)C(=O)c1ccccc1C3=O`, the Potency was 0.469 µM (active) in assay [1]; 0.105 µM (active) in assay [2]; 0.118 µM (active) in assay [3]; 0.833 µM (active) in assay [4]; 0.264 µM (active) in assay [5]; 3.32 µM (active) in assay [6].
With `CC(Oc1ccc(O)cc1)(P(=O)(O)O)P(=O)(O)O`, the Potency result in [7], in [3] and in assay [5] was “inactive” in each case.
Consider `Cn1cc(C[C@@H](N)C(=O)O)c2ccccc21`, for which the activity change, negative = inhibition in assay [7] was 0.696% [at 9.73 µM]. Also, the Potency result in assay [2], in assay [3], in assay [4] and in assay [5] was “inactive” in each case.
Regarding `C[C@H](CCC(=O)O)[C@H]1CC[C@H]2[C@@H]3[C@H](O)C[C@@H]4C[C@H](O)CC[C@]4(C)[C@@H]3CC[C@]12C`, the Potency result in assay [1], in assay [2], in [3], in [4], in assay [5] and in assay [6] was “inactive” each time.
On to `CC(C(C)N1CC(=O)NC(=O)C1)N1CC(=O)NC(=O)C1` (configuration not stated), for which the Potency entry in assay [7] and in assay [3] was “inactive” in each case. Also, in assay [4], the Potency was 0.332 µM (active).
For the compound `Nc1nc(=O)n([C@H]2CSC(CO)O2)cc1F` (some centres not stated), the Potency entry in assay [1], in assay [2], in [3], in assay [4], in assay [5] and in assay [6] was “inactive” each time.
In the case of `COc1ccc(S(=O)(=O)Nc2cccnc2Nc2ccc(O)cc2)cc1`, the Potency entry in assay [8] and in [11] was “inactive” throughout. Also, the Potency in assay [9] was 4.23 µM (active); in assay [1] it was 0.0264 µM (active); in assay [2], 0.0264 µM (active); in assay [3], 0.296 µM (active); in assay [5], 0.059 µM (active). Further, the compound was classed as inactive in assay [10].
As to `C=CC(=O)Nc1cccc(Nc2nc(NC3CCC(N(C)C)CC3)nc3c2ncn3C(C)C)c1` (configuration not stated), the Potency was 0.235 µM (active) in assay [1]; 0.235 µM (active) in assay [2]; 0.0083 µM (active) in assay [3]; 0.743 µM (active) in assay [5]; 0.0105 µM (active) in [6].
With `CC(C)(C)[C@H](NC(=O)c1ccc(N)c(Cl)c1)C(=O)N1CCC[C@@H]1C(=O)N[C@H](C#N)CC(=O)O`, the viability (% of DMSO control) in assay [1] was 107% [at 3.51 µM]. Moreover, the viability (% of DMSO) in [2] is 119% [at 3.51 µM]. Moreover, the viability, % of control in assay [3] is 97.8% [at 3.51 µM]. The viability – broadly, a read-out of living cells in per cent, often relative to untreated cells – in assay [5] is 111% [at 3.51 µM].
Turning to `COc1cc(C=CC(=O)CC(=O)C=Cc2ccc(O)c(OC)c2)ccc1O`, the Potency in assay [1] was 10.8 µM (active); in assay [2], 4.29 µM (active); in assay [3], 21.5 µM (active); in assay [4], 5.4 µM (active); in assay [5], 8.55 µM (active); in [6], 6.05 µM (active).
Regarding `COc1cc(OC)c(C=CS(=O)(=O)Cc2ccc(OC)c(NCC(=O)O)c2)c(OC)c1`, the Potency in [1] is 0.118 µM (active); in assay [2], 0.148 µM (active); in [4] it was 0.0332 µM (active); in assay [5], 0.372 µM (active); in assay [6], 0.0743 µM (active).
With `CC(C=CC1=C(C)CCCC1(C)C)=CC=CC(C)=CC(=O)Nc1ccc(O)cc1`, the Potency in assay [1] was 9.59 µM (active); in assay [2], 3.82 µM (active); in assay [3], 8.55 µM (active); in assay [4], 3.4 µM (active); in assay [5] it was 19.1 µM (active); in assay [6] it was 8.55 µM (active).
`NS(=O)(=O)OC[C@@H]1C[C@@H](n2ccc3c(N[C@H]4CCc5ccccc54)ncnc32)C[C@H]1O`: the Potency in assay [1] was 9.35 µM (active); in [2], 0.526 µM (active); in assay [4], 0.296 µM (active).
`CCOC(=O)N1CCN([N+]([O-])=NOc2ccc([N+](=O)[O-])cc2C#N)CC1`: the Potency in assay [1] is 0.743 µM (active); in assay [2], 1.05 µM (active); in assay [4], 1.05 µM (active); in [5] it was 1.05 µM (active); in [6], 0.833 µM (active).
For the compound `C=CC(=O)Nc1cc(NC(=O)c2ccc(C)c(NC(=O)c3ccno3)c2)cc(C(F)(F)F)c1`, the Potency was 26.4 µM (active) in assay [1]; 9.35 µM (active) in [2]; 16.6 µM (active) in assay [3]; 5.26 µM (active) in assay [4]; 16.6 µM (active) in [5]; 5.9 µM (active) in [6].
In the case of `C[C@@H]1[C@H](C)CC[C@]2(C(=O)O)CC[C@]3(C)C(=CC[C@@H]4[C@@]5(C)C[C@@H](O)[C@H](O)[C@@](C)(CO)[C@H]5CC[C@]43C)[C@@H]12`, the Potency entry in assay [1], in assay [2], in assay [3], in [4], in assay [5] and in assay [6] was “inactive” each time.
